# Source: PubChem BioAssay (NCI)
# Compounds without any hit were thinned out: in the full panel of roughly 79,000, 15% have a hit. Calls of active or inactive are those of the source. No stated cut-off is given here; in the data, active means growth inhibition above about 70%; inactive means the rest.
# Experiment: NCI Yeast Anticancer Drug Screen. Data for the mgt1 strain (AID 153)
# Conditions: S. cerevisiae mgt1 mutant growth inhibition; at 100.0 µM; stronger effect = higher value
# Outline: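 mgt1 strain exposed; growth vs vehicle control recorded as inhibition.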
row,SMILES,growth inhibition
1,CCN(CC)CC[n+]1ccc2c(C)c3[nH]c4ccc(O)cc4c3c(C)c2c1,8% (inactive)
2,O=[n+]1c2ccc(Cl)cc2n([O-])c2ccc(Cl)cc21,10% (inactive)
3,CCOP(=O)(OCC)C(Cc1ccccc1)N=C(c1ccccc1)c1ccccc1 (centres undefined),98% (active)
4,CC[C@@]1(O)C(=O)OCc2c1cc1n(c2=O)Cc2cc3c(N)cccc3nc2-1,5% (inactive)
5,COC1C=COC2(C)Oc3c(C)c(O)c4c(c3C2=O)/C(=N/C2CCC(O)OC2C)C=C(NC(=O)/C(C)=C\C(=O)C2CC2C(O)C(C)C(O)C(C)C(OC(C)=O)C1C)C4=O (centres undefined),80% (active)
6,COc1cc2c(c(OC)c1OC)-c1c(cc3c(c1OC)OCO3)CC(C)C(C)(O)C2OC(=O)c1ccccc1 (centres undefined),70% (active)
7,O=c1ssc2ncccc12,99% (active)
8,O=C1C2C(C(=O)N1c1ccc(OCc3ccccc3)cc1)C1c3ccccc3C2C2CCCCN21 (centres undefined),95% (active)
9,COc1ccc(-c2cn(-c3ccc(I)cc3)c3ncnc(N)c23)cc1,17% (inactive)
10,CCOC(=O)C(NC(=O)c1ccccc1)(N1CCN(c2cc3c(cc2F)c(=O)c(C(=O)O)cn3C2CC2)CC1)C(F)(F)F (centres undefined),2% (inactive)
11,C/C(=N\O)C1CC2C=C(C#N)C1N(Cc1ccccc1)C2 (centres undefined),-1% (inactive)
12,CC/C(=C(\c1ccccc1)c1ccc(OCCN(C)C)cc1)c1ccccc1,97% (active)
13,COc1ccccc1N=NC(C(=O)c1ccccc1)C(=O)c1ccccc1,98% (active)
14,CC(O)C(O)C(O)C(/C=N\Nc1ccccc1)=N/Nc1ccccc1 (centres undefined),99% (active)
15,COc1ccc(/C=C2\SC(=S)N(/C=C/c3nc4ccccc4[nH]c3=O)C2=O)cc1OC,94% (active)
16,N#CN=Nc1cc(Cl)c(N=NC#N)cc1Cl,70% (active)
17,Cc1ccc(S(=O)(=O)Oc2cc(Cl)c(Cl)cc2Cl)cc1,-8% (inactive)
18,c1ccc2c(c1)Oc1cccc3cccc-2c13,27% (inactive)
19,O=C(c1ccc(Cl)cc1Cl)C(Cl)Cl,99% (active)
20,CC(C)C1=CCC2C(=C1)CCC1C(C)(C(=O)O)CCCC21C (centres undefined) (tested in a mixture with another compound),94% (active)

row,SMILES,growth inhibition
1,COc1cc(/C=C2\CCc3ccccc3C2=O)cc(OC)c1OC,73% (active)
2,CC(=O)[O][Bi]([c]1ccccc1)[c]1ccccc1,95% (active)
3,S=C(N/N=C/c1ccccn1)Nc1ccc(Cl)cc1,59% (inactive)
4,COc1cc(CC2CC(c3ccc4c(c3)OCO4)OC2=O)cc(OC)c1OC (centres undefined),6% (inactive)
5,CNC1C(OC2C(OC3C(O)C(O)C(N=C(N)N)C(O)C3N=C(N)N)OC(C)C2(O)CO)OC(CO)C(O)C1O (centres undefined),-9% (inactive)
6,NNC(=O)CCc1ccc2ccc3ccccc3c2c1,23% (inactive)
7,Oc1ccc2ccccc2c1C(c1ccc(Cl)cc1)c1c(O)ccc2ccccc12,88% (active)
8,CCCCN(CCCC)CCSc1ccc(Cl)cc1,73% (active)
9,CCC(C)COC(=O)c1ccc(N=Cc2ccc(C=Nc3ccc(C(=O)OCC(C)CC)cc3)cc2)cc1 (centres undefined),6% (inactive)
10,CC1(C)C(=O)OC(n2cc(F)c(=O)[nH]c2=O)C1=O (centres undefined),67% (inactive)
11,O=[N+]([O-])CC(SCc1ccccc1)c1ccc2c(c1)OCO2 (centres undefined),97% (active)
12,COc1cc2c(cc1[N+](=O)[O-])C(=O)C(Br)(Br)CCC2,97% (active)
13,OCC1OC(OCC(O)C(O)C(O)C(/C=N/Nc2ccccc2)=N/Nc2ccccc2)C(O)C(O)C1O (centres undefined),5% (inactive)
14,COc1ccc(N=C2C(=O)Nc3ccc(Br)cc32)cc1,1% (inactive)
15,Cn1c(=O)c2ccccc2c2ccccc21,51% (inactive)
16,CC[n+]1ccc2c(C)c3[nH]c4ccc(O)cc4c3c(C)c2c1,14% (inactive)
17,CC(=O)ON1C(=O)c2cccc3cccc(c23)C1=O,98% (active)
18,COc1ccc2ccc3ccccc3c2c1C=O,74% (active)
19,OC1CCCc2c1cc1ccc3cccc4ccc2c1c34 (centres undefined),90% (active)
